HP1b binding inh – HTS for Inhibitors of HP1-beta Chromodomain Interactions with Methylated Histone Tails | Chromobox protein homolog 1 (Homo sapiens), P83916 | AlphaScreen HP1-beta / biotin-H3K9me3 peptide binding | Potency, µM (titrated, usually from 114 µM), inactives show top-dose activity change, negative = inhibition, hits mostly inhibitors | 390,000 compounds, 0.56% hits | AID 540317, 2011; further: nearly all actives have a fitted effect of over 70% in size
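Compound inhibition of the preformed complex between 50 nM HP1-beta and 50 nM biotinylated H3K9me3 peptide was read by AlphaScreen. Buffer was PBS pH 7.4 with 0.01% Tween-20. Incubations ran 30 min at room temperature, with 10 ug/mL donor/acceptor beads.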
BAZ2B inh – qHTS Assay for Inhibitors of BAZ2B. Bromodomain adjacent to zinc finger domain protein 2B (Homo sapiens), Q9UIF8. AlphaScreen BAZ2B-H3K14Ac peptide displacement. Potency, µM (titrated, usually from 114 µM), without a hit: at the highest dose activity change, negative = inhibition, most hits filed as inhibitors. 360,000 compounds, 4.4% hits. AID 504333, 2011; further: on the % scale 0 is the no-effect control and ±100 the full control effect; nearly all actives have a fitted effect of over 60% in size
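In this displacement format the biotinylated H3(5-23) peptide acetylated at Lys14 serves as ligand at 50 nM, with BAZ2B at 50 nM in PBS pH 7.4 containing 0.01% Tween-20. Donor and acceptor beads are 10 ug/mL final.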
PLK1 PBD inh – qHTS for Inhibitors of PLK1-PDB (polo-like kinase 1 - polo-box domain): Primary Screen; Serine/threonine-protein kinase PLK1 (Homo sapiens), P53350; Plk1 PBD binding of FITC phosphopeptide, fluorescence polarization; Potency, µM, for inactives: max response, negative = inhibition, hits mostly inhibitors; 360,000 compounds, 2.8% hits; AID 720504, 2013; further: series mostly up to about 57 µM; on the % scale 0 is the no-effect control and ±100 the full control effect; nearly all actives have a fitted effect of over 65% in size
Target sequence (P53350 whole entry, looked up, the tested form may be a part): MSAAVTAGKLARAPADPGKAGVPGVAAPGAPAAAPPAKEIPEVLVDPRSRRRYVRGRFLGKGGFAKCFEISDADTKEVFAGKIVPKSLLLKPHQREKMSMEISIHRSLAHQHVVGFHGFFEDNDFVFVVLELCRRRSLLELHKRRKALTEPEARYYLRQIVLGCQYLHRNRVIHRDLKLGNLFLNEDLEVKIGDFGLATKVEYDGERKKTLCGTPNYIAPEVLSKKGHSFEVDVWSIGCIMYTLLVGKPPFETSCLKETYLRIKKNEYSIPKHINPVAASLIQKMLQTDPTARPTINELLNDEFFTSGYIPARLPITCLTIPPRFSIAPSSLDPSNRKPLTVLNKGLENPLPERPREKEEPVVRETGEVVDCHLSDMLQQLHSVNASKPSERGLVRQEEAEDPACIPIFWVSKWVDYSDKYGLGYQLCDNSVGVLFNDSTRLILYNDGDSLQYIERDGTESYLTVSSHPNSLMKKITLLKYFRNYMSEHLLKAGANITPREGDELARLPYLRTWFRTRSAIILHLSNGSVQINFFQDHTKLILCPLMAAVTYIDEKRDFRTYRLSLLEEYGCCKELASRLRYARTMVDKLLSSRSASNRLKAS
Sfp inh – qHTS Assay for Inhibitors of Bacillus subtilis Sfp phosphopantetheinyl transferase (PPTase); Biochemical Sfp PPTase activity, qHTS; Potency, µM, without a hit: largest response in the series, negative = inhibition, most hits filed as inhibitors; 310,000 compounds, 3.5% hits;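 further: the enzyme is Sfp with the accession as filed and its product quenches rhodamine fluorescence; 0% = enzyme reaction without inhibitor and -100% = no enzyme wells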
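Step 1, compound plus 15 nM Sfp-PPTase, 15 min, room temperature. Step 2, add rhodamine-CoA (5 uM) and BHQ-2-YbbR (12.5 uM). Step 3, read 525/598 nm fluorescence at 0 and 30 min.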
JMJD2A Tudor – qHTS Assay for Inhibitors of JMJD2A-Tudor Domain; Lysine-specific demethylase 4A (Homo sapiens), O75164; AlphaScreen JMJD2A-Tudor / H3K4me3 peptide binding; Potency, µM (top dose mostly 114 µM), without a hit: top-dose activity change, negative = inhibition, hits mostly inhibitors; 390,000 compounds, 4.4% hits; AID 504339, 2011; further: on the % scale 0 is the no-effect control and ±100 the full control effect; nearly all actives have a fitted effect of over 50% in size
G9a inh – qHTS Assay for Inhibitors of Histone Lysine Methyltransferase G9a; 350,000 compounds, 8.8% hits; G9a H3K9 monomethylation, AlphaScreen, 2 h; AID 504332, 2011; Potency, µM (series often up to 102 µM), inactives show at the top dose activity, negative = inhibition, hits mostly inhibitors; further: on the % scale 0 is the no-effect control and ±100 the full control effect; nearly all actives have a fitted effect of over 75% in size
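AlphaScreen detection with an anti-monomethyl H3K9 antibody quantified product after a 2 h room-temperature reaction containing 500 nM biotinylated H3K9 peptide, 20 µM SAM and 20 nM enzyme, which had been preincubated 15 min with compound.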
Active calls of the source: *; ? = inconclusive; / = no result given; ! = not confirmed by another sample; [ ] = remark or other dose. This is a sample that favours compounds with a hit; in the whole collection about 12% have one here. The call rests on the fitted dose curve; in most records, active means well fitted curve in the direction sought with a large enough effect; inconclusive means small, poorly fitted or top-dose-only effect, or another doubt; inactive means no such curve, though single readings can be large; an effect the other way counts as inactive or inconclusive. Potency means the concentration at half of the fitted maximal effect.

SMILES	HP1b binding inh	BAZ2B inh	PLK1 PBD inh	Sfp inh	JMJD2A Tudor	G9a inh
CC(NC(=O)CCCCCN1C(=O)c2ccccc2C1=O)c1ccc2c(c1)CCCC2 (stereo unspecified)	10%	5%	-2%	-18%	-35%	8.9µM*
Cc1cccn2c(=O)nc(SCC(=O)N3CCN(c4ccccc4)CC3)nc12	15%	13%	-12%	/	-9%	2%[59 µM]
CS(=O)(=O)N1CCC[C@@]2(CCN(Cc3ccccc3)C2)C1	/	/	/	-4%	/	-14%[12.7 µM]
CCc1ccc2[nH]c(=O)c(C(c3nnnn3CC3CCCO3)N3CCCc4ccccc43)cc2c1 (stereo unspecified)	-16%	50µM*	-2%	8.9µM*	?	?
CCN(C(=O)c1c(C)noc1C)c1c(N)n(Cc2ccccc2)c(=O)[nH]c1=O	46%	-1%	-1%	/	-10%	-7%[12.7 µM]
O=c1c(-n2cncn2)c[nH]n1-c1cccc(Cl)n1	?	50µM*	-9%	56µM*	50µM*	?
CCNc1nc(NCC)n2c(SCc3ccc(F)cc3)nnc2n1	4%	8%	-12%	2%	-14%	10µM*
Cc1ccc(C(=O)C2CCN(CC(=O)Nc3ccc(N(C)C)cc3)CC2)cc1	-47%	-79%	-8%	3%	45µM*	40µM*
CC(C)CN(CC(C)C)CC(O)Cn1cc(/C=C/C(=O)c2ccccc2)c2ccccc21 (stereo unspecified)	43%	89µM*	/	/	-11%	-4%[59 µM]
Cc1cccc2sc(NC(=O)Cn3cccc3)nc12	5%	?	4%	-8%	?	45µM*
CC(NC(=O)CNC(=O)c1ccc2c(c1)OCO2)c1ccc(S(N)(=O)=O)cc1 (stereo unspecified)	42%	0%	-12%	/	-13%	38%[12.7 µM]
COc1cccc(-c2ncc3ccccc3c2COC(=O)CCCC(=O)O)c1	52%	-1%	-4%	/	-6%	-18%[0.501 µM]
C1=C(c2ccco2)N2CCN=C2S1	19%	0%	-10%	?	-14%	-1%[0.501 µM]
Cc1ccc(OCC(=O)Nc2ccc(S(=O)(=O)Nc3ncccn3)cc2)c(C(C)(C)C)c1	33%	-4%	/	/	-10%	14µM*
CCOc1ccc(/C=N/N(C)c2ccccc2)cc1OC	?	32µM*	1%	-11%	45µM*	50µM*
Cc1ccc(C(=O)NNC(=O)c2ccccc2)cc1S(=O)(=O)N1CCCCC1	54%	1%	2%	/	6%	-8%[12.7 µM]
Cc1ccc(C(=O)C2=C(O)C(=O)N(c3ncccn3)C2c2ccc(Cl)cc2)o1 (stereo unspecified)	32%	11%	-11%	-16%	-36%	10µM*
CC1=NN2C(=N)/C(=C\c3cc(C)n(-c4cccc(C)c4)c3C)C(=O)N=C2S1	27%	-2%	?	-18%	-13%	-8%
O=C1CCCC2=C1C1O[C@](CCCCN3C(=O)c4ccccc4C3=O)(Cc3c1ccc1ccccc31)O2	/	-32%[22.9 µM]	/	8%	/	/
COc1cc2c(C(=O)N3CCN(c4cccc(Cl)c4)CC3)cn(C)c(=O)c2cc1OC	10%	-5%	-4%	9%	-18%	2%[59 µM]
C/C(=N\NC(=O)c1ccncc1)c1ccc(N(C)C)cc1	-10%	-2%	27µM*	?	18µM*	-6%
COC(=O)c1c(-c2ccc(C)cc2)csc1NC(=S)NC(=O)c1ccc(F)cc1	13%	-14%	-9%	-27%	-29%	79µM*
